The subject of assay [1] is Plasmodium falciparum Sir2 (PF13_0152, Sir2A). Description: Plasmodium falciparum Sir2A binding compounds – biochemical, small-molecule microarray, 635 nm fluorescence, primary screen (AID 1098).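 Further: score merges spot fluorescence intensity with its signal-to-noise ratio.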 To be noted: fluorescence 635 nm, higher = more signal.
Assay [2] is described as follows: probe aDKK1 binding to arrayed compounds – biochemical, biotinylated probe, 635/667 nm fluorescence, primary screen (AID 1099).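 Further: score merges 667nm spot fluorescence with signal to noise across triplicate slides.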 The following applies: small-molecule microarray, higher = more signal.
The nature of assay [3]: probe aCHRDL2 binding to arrayed compounds – biochemical, biotinylated probe, 635/667 nm fluorescence, primary screen (AID 1100). The following applies: small-molecule microarray, higher = more signal.
A short description of assay [4]: change in splice reporter luminescence, either direction, cell-based, HEK293, spliceosome inhibition project, primary screen (AID 1101).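 Further: HEK293 cells carrying a splicing-competent luciferase reporter gene; test concentration not given here.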 To be noted: HEK293 splicing luciferase reporter, 24 h, higher = more signal, called active from +8 up or from −8 down. (A reporter such as luciferase makes a cellular process visible.)
Assay [5] concerns the target Fibroblast growth factor 10 (Homo sapiens) (UniProt O15520). Description: compounds binding fibroblast growth factor 10 – biochemical, small-molecule microarray, 635 nm fluorescence, primary screen (AID 1102). To be noted: FGF10 binding, fluorescence 635 nm, higher = more signal.
In assay [6] the test system is glycogen synthase kinase-3 (GSK3A per assay name; protocol says GSK3B). Description: compounds binding glycogen synthase kinase-3 – biochemical, small-molecule microarray, 635 nm fluorescence, GSK3A, primary screen (AID 1103). Further: the record names both GSK3A and GSK3B. To be noted: fluorescence 635 nm, higher = more signal.
Assay [7] concerns the target Epidermal growth factor receptor (Homo sapiens) (UniProt P00533). Description: compounds binding epidermal growth factor receptor – biochemical, small-molecule microarray, 635 nm fluorescence, primary screen (AID 1104).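 Further: score merges 667 nm emission intensity with spot signal to noise over triplicate slides.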 To be noted: EGFR binding, higher = more signal.
For assay [8], the target named is Follistatin-related protein 3 (Homo sapiens) (UniProt O95633). Description: compounds binding follistatin-related protein 3 – biochemical, small-molecule microarray, 635 nm fluorescence, primary screen (AID 1105).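 Further: score merges emission near 667 nm and signal to noise per printed spot across three slides.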 The following applies: FSTL3 binding, higher = more signal.
Assay [9] addresses Dickkopf-related protein 1 (Homo sapiens) (UniProt O94907). Description: small molecules binding DKK1 protein – biochemical, small-molecule microarray, 635 nm fluorescence scan, primary screen (AID 1106).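 Further: score merges emission near 667 nm with signal to noise over three replicate slides.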 The following applies: higher = more signal.
Assay [10] relates to Inhibin beta A chain (activin A). Description: small molecules binding activin A – biochemical, small-molecule microarray, 635 nm fluorescence scan, primary screen (AID 1107).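 Further: mouse activin A protein probed at 4.33 µg/mL on printed slides; score merges bound-protein fluorescence near 667 nm with spot signal-to-noise.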 To be noted: INHBA, higher = more signal.
The test system of assay [11] is Human papillomavirus type 1a protein E7 (residues 44-93). Description: small molecules binding HPV E7 44-93 – biochemical, small-molecule microarray, residues 44-93, 635 nm fluorescence, primary screen (AID 1108).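 Further: E7 fragment applied at 1 µg/mL in TBST for 1 h at 4 C; score combines spot fluorescence with its signal to noise ratio.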 The following applies: fluorescence 635 nm, higher = more signal.
Assay [12] in a line: hepatitis C replication reporter changes, two-sided – Huh7 cells, luciferase reporter, HCV replication inhibitor project, primary screen (AID 1109).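 Further: huh7 hepatoma cells harbouring a luciferase neomycin HCV replicon reporter; luciferase luminescence as measure of HCV replicon replication; test concentration not given here.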 To be noted: Huh7 HCV replicon luciferase reporter, 48 h; higher = more signal.
Assay [13] deals with Left-right determination factor 2 (Homo sapiens) (UniProt O00292). Description: small molecules binding LEFTY2 protein – biochemical, small-molecule microarray, 635 nm fluorescence scan, primary screen (AID 1110). To be noted: higher = more signal.
In assay [14] the target is Calmodulin-1 (Homo sapiens) (UniProt P0DP23). Description: small molecules binding calmodulin-1 with EGTA – biochemical, small-molecule microarray, Cy5-labelled CALM1, profiling panel (AID 1111).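 Further: labelled calmodulin applied in Tris saline Tween buffer holding calcium plus EGTA and DTT.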 The following applies: Cy5-CALM1 binding fluorescence, higher = more signal.
For assay [15] the target is unchanged. Description: small molecules binding Ca-loaded calmodulin-1 – biochemical, small-molecule microarray, Cy5-labelled CALM1, plus calcium, artefact control for SMM control-protein annotation, profiling panel (AID 1112).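 Further: score merges spot fluorescence with signal to noise from triplicate slides.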 The following applies: Cy5-CALM1 binding fluorescence, higher = more signal.
Assay [16] can be described thus: probe aWnt5a binding to arrayed compounds – biochemical, biotinylated probe, 635/667 nm fluorescence, primary screen (AID 1113).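 Further: score merges 667 nm fluorescence intensity with signal-to-noise per printed feature.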 To be noted: small-molecule microarray, higher = more signal.
The nature of assay [17]: probe aShh binding to arrayed compounds – biochemical, biotinylated probe, 635/667 nm fluorescence, primary screen (AID 1114).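 Further: probe is biotin-labelled aShh protein from a stem cell growth factor screen; measures binding of labelled protein to compounds printed on the slide; score merges feature fluorescence at 667 nm with signal-to-noise.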 To be noted: small-molecule microarray, higher = more signal.
The nature of assay [18]: probe aNog binding to arrayed compounds – biochemical, biotinylated probe, 635/667 nm fluorescence, primary screen (AID 1115).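 Further: probe is biotinylated aNog protein used at 0.15 µg/mL for 1 h at 4 C; z-score combines 667 nm fluorescence of each spot with its signal to noise.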 To be noted: small-molecule microarray, higher = more signal.
Assay [19] has as its target Torsin-1A-interacting protein 1 (Homo sapiens) (UniProt Q5JTV8). Description: compound microarray binding of lysate hLAP1 – cell lysate, small-molecule microarray, COS7 lysate, 635/667 nm fluorescence, primary screen (AID 1116). The following applies: 635 nm fluorescence, higher = more signal.
Assay [20] deals with Alpha-bungarotoxin (Bungarus multicinctus) (UniProt P60615). Description: compounds binding labelled alpha-BTX control protein – biochemical, small-molecule microarray, Alexa647 label, 635/667 nm fluorescence, artefact control for SMM control protein annotation, profiling panel (AID 1117). To be noted: alpha-BTX-A647 binding fluorescence, higher = more signal.

Drawing on PubChem BioAssay, this text covers composite z-score and z-score for five compounds.

Activity calls are given as the source filed them.

Alpha-bungarotoxin (Bungarus multicinctus), sequence (P60615 whole entry, looked up): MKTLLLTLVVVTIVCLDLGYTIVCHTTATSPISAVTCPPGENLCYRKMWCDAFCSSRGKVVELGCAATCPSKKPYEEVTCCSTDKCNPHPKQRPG
Torsin-1A-interacting protein 1 (Homo sapiens), sequence (Q5JTV8 whole entry, looked up): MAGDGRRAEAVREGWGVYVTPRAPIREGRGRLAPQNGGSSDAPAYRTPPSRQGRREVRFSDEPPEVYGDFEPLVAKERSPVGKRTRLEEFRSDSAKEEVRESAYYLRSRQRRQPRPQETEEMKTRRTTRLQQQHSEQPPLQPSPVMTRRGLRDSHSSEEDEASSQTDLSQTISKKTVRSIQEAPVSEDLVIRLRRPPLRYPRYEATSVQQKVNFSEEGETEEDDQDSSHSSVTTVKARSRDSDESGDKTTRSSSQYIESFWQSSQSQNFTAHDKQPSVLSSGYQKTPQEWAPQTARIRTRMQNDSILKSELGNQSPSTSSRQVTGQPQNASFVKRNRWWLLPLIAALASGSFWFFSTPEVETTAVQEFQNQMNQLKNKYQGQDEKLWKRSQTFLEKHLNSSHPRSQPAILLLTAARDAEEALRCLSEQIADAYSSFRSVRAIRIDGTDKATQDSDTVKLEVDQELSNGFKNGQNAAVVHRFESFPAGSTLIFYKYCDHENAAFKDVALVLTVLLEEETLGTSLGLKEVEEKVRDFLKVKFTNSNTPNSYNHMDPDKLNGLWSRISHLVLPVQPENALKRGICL
Fibroblast growth factor 10 (Homo sapiens), sequence (O15520 whole entry, looked up): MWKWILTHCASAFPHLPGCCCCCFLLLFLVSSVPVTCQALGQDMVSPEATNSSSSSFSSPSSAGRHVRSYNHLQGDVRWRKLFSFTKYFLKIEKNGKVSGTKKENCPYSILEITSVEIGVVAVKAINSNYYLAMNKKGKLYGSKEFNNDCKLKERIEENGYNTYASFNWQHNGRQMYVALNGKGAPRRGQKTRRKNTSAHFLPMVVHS
Dickkopf-related protein 1 (Homo sapiens), sequence (O94907 whole entry, looked up): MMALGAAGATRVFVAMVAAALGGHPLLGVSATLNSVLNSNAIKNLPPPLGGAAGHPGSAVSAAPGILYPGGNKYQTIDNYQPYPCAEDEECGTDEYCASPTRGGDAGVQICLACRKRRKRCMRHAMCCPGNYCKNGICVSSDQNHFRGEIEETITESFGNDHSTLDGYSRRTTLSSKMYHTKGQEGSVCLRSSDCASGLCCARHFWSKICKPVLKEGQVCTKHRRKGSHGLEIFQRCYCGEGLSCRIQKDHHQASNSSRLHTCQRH
Epidermal growth factor receptor (Homo sapiens), sequence (P00533 whole entry, looked up): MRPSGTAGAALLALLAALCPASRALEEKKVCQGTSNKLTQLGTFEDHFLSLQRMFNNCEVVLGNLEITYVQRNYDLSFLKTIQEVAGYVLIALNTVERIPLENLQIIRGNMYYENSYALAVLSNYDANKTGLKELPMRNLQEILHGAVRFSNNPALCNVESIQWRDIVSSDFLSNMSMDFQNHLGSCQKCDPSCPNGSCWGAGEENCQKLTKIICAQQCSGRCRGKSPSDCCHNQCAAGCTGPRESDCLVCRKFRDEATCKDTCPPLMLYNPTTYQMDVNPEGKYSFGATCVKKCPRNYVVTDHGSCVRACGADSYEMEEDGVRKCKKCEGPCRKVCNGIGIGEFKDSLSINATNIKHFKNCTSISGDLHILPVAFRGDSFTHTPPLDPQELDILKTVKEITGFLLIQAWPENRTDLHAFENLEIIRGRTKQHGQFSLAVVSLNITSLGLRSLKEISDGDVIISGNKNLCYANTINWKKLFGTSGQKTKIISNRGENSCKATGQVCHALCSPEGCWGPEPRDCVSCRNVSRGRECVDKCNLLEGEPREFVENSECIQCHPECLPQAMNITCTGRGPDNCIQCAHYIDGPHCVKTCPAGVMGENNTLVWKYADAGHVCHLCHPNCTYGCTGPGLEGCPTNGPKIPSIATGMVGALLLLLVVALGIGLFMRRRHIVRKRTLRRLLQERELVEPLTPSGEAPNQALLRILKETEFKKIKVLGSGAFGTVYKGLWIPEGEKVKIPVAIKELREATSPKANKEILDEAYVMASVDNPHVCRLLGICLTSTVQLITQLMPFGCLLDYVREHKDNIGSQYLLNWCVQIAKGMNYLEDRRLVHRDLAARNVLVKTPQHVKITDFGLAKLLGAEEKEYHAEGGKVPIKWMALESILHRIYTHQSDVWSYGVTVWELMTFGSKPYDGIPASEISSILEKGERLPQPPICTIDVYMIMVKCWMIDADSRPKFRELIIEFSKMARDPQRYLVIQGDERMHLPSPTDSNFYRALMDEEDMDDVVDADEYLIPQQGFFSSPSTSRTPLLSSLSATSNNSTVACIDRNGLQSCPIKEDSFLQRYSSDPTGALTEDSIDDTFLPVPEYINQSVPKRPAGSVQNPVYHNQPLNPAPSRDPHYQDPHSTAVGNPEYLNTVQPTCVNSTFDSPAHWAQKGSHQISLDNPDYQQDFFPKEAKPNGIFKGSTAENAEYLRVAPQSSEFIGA
Follistatin-related protein 3 (Homo sapiens), sequence (O95633 whole entry, looked up): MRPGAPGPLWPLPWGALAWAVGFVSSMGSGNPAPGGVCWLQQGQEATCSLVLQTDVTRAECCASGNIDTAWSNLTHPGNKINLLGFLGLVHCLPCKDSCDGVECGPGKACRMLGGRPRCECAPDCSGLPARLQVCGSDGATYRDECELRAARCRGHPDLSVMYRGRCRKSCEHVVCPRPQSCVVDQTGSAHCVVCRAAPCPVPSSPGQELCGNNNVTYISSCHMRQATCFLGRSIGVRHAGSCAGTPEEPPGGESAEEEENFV
Left-right determination factor 2 (Homo sapiens), sequence (O00292 whole entry, looked up): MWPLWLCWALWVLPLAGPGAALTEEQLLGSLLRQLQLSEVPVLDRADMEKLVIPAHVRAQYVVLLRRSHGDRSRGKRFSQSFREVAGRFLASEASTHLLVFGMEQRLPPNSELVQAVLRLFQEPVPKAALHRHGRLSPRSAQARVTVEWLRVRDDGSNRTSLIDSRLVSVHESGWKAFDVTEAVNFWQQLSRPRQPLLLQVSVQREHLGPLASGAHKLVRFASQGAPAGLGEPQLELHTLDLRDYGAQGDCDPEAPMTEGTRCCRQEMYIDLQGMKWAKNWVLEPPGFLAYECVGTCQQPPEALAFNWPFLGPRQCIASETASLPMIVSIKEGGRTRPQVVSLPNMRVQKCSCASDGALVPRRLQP

`C=CCC(OC(C)=O)[C@@H]1[C@@H](N(Cc2ccc(-c3cccc(C(F)(F)F)c3)o2)C(=O)Cc2ccc(OC)cc2)c2cc(OCCCO)ccc2N1C(=O)Cc1ccc2ccccc2c1` (stereo not given in full): the composite z-score in [1] is 0.946; in [2], -0.178; in assay [3], 0.406; in [5], -0.0775; in assay [6], -0.953; in [7] it was -0.749. Further, the composite z-score in assay [8] is -0.475; in assay [9], -0.274; in [10] it was 0.613; in [11], -0.763; in assay [13], -0.429; in assay [14], -0.472. For the same compound, the composite z-score was -0.427 in assay [15]; -0.0383 in [16]; -0.206 in assay [17]; -0.463 in assay [18]; -0.33 in assay [19]; 0.553 in assay [20]. Also, the z-score in assay [4] is -1.16 (inactive); in assay [12], 0.685.
Take `CC(=O)NCCCC[C@@H]1NC(=O)[C@H]2C[C@@H](C(=O)NCCCCCNC(=O)CS)[C@@H](c3cccc(OCCO)c3)N2C1=O`: the composite z-score in [1] was 1.52; in [2], -0.136; in assay [3], 0.441; in assay [5], 0.349; in assay [6] it was 0.552; in [7] it was 0.39. Moreover, the composite z-score turned out to be 0.397 in assay [8]; 0.607 in [9]; 0.469 in assay [10]; 0.0676 in [11]; 0.0794 in assay [13]; 0.232 in assay [14]. Moreover, the composite z-score was 0.202 in assay [15]; -0.157 in assay [16]; -0.147 in assay [17]; -0.158 in assay [18]; 0.868 in assay [19]; 0.389 in assay [20]. Further, the z-score in assay [4] was -0.293 (inactive); in assay [12], 0.217.
`COCC(=C=CC[C@@H](O)c1cccc(OCCO)c1)CCO`: the composite z-score in assay [1] was 1.03; in [2], 0.0771; in [3], 0.268; in assay [5] it was 0.984; in [6], 0.162; in assay [7], -0.846. For the same compound, the composite z-score in [8] is 0.167; in assay [9] it was -0.111; in assay [10], 0.598; in assay [11] it was 0.328; in assay [13], -0.313; in assay [14] it was 0.32. Further, the composite z-score in [15] was 0.281; in assay [16] it was 0.129; in [17], -0.372; in [18], -0.0987; in [19], 0.69; in assay [20], 1.73. Also, the values for the z-score in assay [4] and in assay [12] were 0.317 (inactive) and 0.22, respectively.
For the compound `[N-]=[N+]=NC[C@H](Cc1ccccc1)NC(=O)c1ccccc1`, the composite z-score was -0.554 in assay [1]; -0.124 in assay [2]; -0.414 in [3]; -0.0183 in assay [5]; -0.089 in assay [6]; 0.0214 in assay [7]. For the same compound, the composite z-score in assay [8] was -0.394; in assay [9] it was 0.0359; in assay [10] it was 0.382; in [11], -0.778; in assay [13] it was -0.0257; in [14], -0.334. Besides, the composite z-score was -0.203 in assay [15]; -0.0269 in [16]; -0.0146 in assay [17]; -0.293 in assay [18]; 0.363 in assay [19]; 0.0961 in [20]. Further, the z-score in [4] was -0.0894 (inactive); in assay [12], 2.25.
Regarding `C=C(COC)C(=O)CC[C@H](OC(C)=O)c1ccc(OCCO)cc1`, the composite z-score in assay [1] was 0.761; in assay [2], -0.0747; in [3] it was -0.0486; in [5], 1.35; in assay [6] it was -0.143; in assay [7] it was -0.0056. Also, the composite z-score in assay [8] is 0.576; in assay [9], 0.722; in assay [10] it was 0.136; in assay [11] it was 0.159; in assay [13], 0.557; in assay [14], -0.2. Besides, the composite z-score in [15] is -1.08; in assay [16], -0.0445; in assay [17], -0.0011; in assay [18] it was -0.0562; in assay [19], 3.4; in [20], 0.915. For the same compound, the z-score in assay [4] is -1.5 (inactive); in [12] it was -1.17.
